Measurements from PMC4336329 (PLoS ONE, 2015).
Among all 310,000 compounds or so, about 14,000 (4.5%) showed an effect of 50% or more. Effects have a minus sign here. The sample holds strong results, similar compounds and a random draw of the others, so the mix is not that of the screen.

Each compound was assayed against human ether-à-go-go-related gene (hERG) potassium channel (human, UniProt Q12809) (assay: primary screen, population patch clamp on CHO cells stably expressing hERG; higher = less effect of the substance).
Chain of human ether-à-go-go-related gene (hERG) potassium channel (Q12809 whole entry, looked up): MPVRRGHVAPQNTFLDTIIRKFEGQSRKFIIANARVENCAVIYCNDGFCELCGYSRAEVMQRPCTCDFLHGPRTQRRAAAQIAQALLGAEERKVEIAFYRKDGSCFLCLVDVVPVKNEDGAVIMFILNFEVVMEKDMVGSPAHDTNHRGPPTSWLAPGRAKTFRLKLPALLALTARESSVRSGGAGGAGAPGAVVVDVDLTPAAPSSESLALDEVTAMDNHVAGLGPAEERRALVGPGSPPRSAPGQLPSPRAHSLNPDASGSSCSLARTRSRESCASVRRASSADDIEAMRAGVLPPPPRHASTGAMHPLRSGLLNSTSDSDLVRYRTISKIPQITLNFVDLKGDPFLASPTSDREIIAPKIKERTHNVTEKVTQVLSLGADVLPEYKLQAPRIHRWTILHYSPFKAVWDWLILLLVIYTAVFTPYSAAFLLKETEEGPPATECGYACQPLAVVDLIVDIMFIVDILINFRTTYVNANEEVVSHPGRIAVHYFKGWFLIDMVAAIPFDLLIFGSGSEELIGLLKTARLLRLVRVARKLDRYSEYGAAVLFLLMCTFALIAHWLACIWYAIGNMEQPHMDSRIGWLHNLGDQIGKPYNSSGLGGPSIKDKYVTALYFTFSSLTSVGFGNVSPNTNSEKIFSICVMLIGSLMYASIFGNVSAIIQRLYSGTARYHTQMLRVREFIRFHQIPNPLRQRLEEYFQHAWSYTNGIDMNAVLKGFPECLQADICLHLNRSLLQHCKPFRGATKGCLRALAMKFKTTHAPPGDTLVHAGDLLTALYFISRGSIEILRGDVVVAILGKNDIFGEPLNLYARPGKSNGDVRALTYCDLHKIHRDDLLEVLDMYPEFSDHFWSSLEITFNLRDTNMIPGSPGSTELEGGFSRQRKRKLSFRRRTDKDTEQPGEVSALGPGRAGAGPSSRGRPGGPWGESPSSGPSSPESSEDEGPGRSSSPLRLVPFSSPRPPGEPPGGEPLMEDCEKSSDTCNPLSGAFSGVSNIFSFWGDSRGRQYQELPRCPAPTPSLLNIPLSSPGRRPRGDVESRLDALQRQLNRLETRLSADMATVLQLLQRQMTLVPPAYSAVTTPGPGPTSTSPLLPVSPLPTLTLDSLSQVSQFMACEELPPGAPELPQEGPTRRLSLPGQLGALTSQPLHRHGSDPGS
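Further: peak tail current of the secondary pulse compared with the same well before compound.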

Structure (SMILES) | hERG current change (%, negative = inhibition) at 10uM
CCOC(=O)C1(Cc2cccc(Cl)c2)CCCN(C(=O)c2cnn(CC)c2)C1 (centres unmarked) | -6.39%
O=C(CCS(=O)(=O)c1cccc2nonc12)N1CCOCC1 | 14.6%
Cc1ccc(S(=O)(=O)NC2CC3CCC2C3)cc1 (centres unmarked) | -1.07%
Cc1nn2c(C(F)(F)F)cc(-c3ccc(Cl)cc3)nc2c1C(=O)N1CCOCC1 | -13.6%
Cc1ccc(S(=O)(=O)CCC(=O)OCC(=O)NCc2ccc(Cl)cc2)cc1 | 36.8%
Cc1nn(-c2cccc(Cl)c2)c2nc(-c3ccco3)cc(C(=O)O)c12 | 19%
COc1ccc2c(c1O)-c1c(OC)c(OC)cc3c1[C@H](C2)N(C)CC3 | -36.5%
CC1CC(C)CN(C(=O)CCCn2c(=S)[nH]c3ccccc3c2=O)C1 (centres unmarked) | -3.01%
COC(=O)c1ccccc1NC(=O)C1CCN(S(C)(=O)=O)CC1 | 1.04%
O=C(CSc1nnc(NCc2ccccc2)s1)NC1CCS(=O)(=O)C1 (centres unmarked) | 10.1%
COc1cc(/C(C)=N/N2CCN(c3ccccc3OC)CC2)ccc1O | -9.07%
CCOC(=O)c1c(NC(=O)c2ccc(Br)o2)sc2c1CCCC2 | -9.78%
CN(C)/C=C\C(=C/C(=O)C(F)(F)F)Nc1ccccc1Oc1ccccc1 | -24.4%
COc1ccc(C[C@H]2CN3C(=NC[C@@H]3Cc3ccccc3)N2CCNC(=O)c2ccc(C)c(Br)c2)cc1 | -74%
CSCC[C@H](NC(=O)OCc1ccccc1)C(=O)O | -2.24%
CCOc1ccc(C(=O)N2CCN(C(=O)c3ccco3)CC2)cc1OCC | -5.57%
Cc1ccccc1NC(=O)Cn1c(=O)sc2ccccc21 | -0.661%
O=C(NC(=S)N1CCCCC1c1cccnc1)c1ccc(F)cc1 (centres unmarked) | 5.06%
CC(C)c1nc2sc3c(c2c(=O)[nH]1)CC(C)(C)OC3 | 17.7%

Structure (SMILES) | hERG current change (%, negative = inhibition) at 10uM
CCCCn1nnc(NC(=S)NC(=O)c2cccs2)n1 | 9.16%
Cc1cccn2c(=O)c3cc(C(=O)NCc4cccnc4)c(=N)n(C(C)C)c3nc12 | -69.4%
c1ccc(Sc2ncccn2)nc1 | 12.2%
CC1(C)C2CCC13CS(=O)(=O)N[C@@H]3C2 (some centres unmarked) | 20.5%
Cc1nc2ccc(NC(=O)Cc3cccs3)cc2s1 | 11%
COc1cc2c(cc1OC)C(COc1ccc(F)cc1)N(C(C)=O)CC2 (centres unmarked) | -11.9%
CCCCOCCCNC(=O)c1c(-c2ccccc2)noc1C | 3.4%
Cc1ccc2c(c1)C1CN(C)CCC1N2C(=O)c1ccccc1NS(=O)(=O)c1cccc(C(F)(F)F)c1.Cl (centres unmarked) | -48.5%
Cc1nc2cc(F)ccc2n1C1CCN(Cc2nnnn2CCc2ccccc2)CC1.Cl | -65.7%
COc1cccc(CN2CCN(C(=O)Nc3ccc([N+](=O)[O-])cc3)CC2)c1 | -57.2%
COc1ccc(Cl)cc1NC(=O)C(C)N1CCN(C/C=C/c2ccccc2)CC1.O=C(O)C(=O)O (centres unmarked) | -63.4%
Cl.OC(COCCOc1ccc(Br)cc1)CN1CCCCC1 (centres unmarked) | -37.1%
CCCCNC(=O)C1CCCN1C(=O)Nc1cccc(OC)c1 (centres unmarked) | 14%
O=C(NCCCN1CCC(Cc2ccccc2)CC1)C1CC(=O)N(C2CCCCCC2)C1 (centres unmarked) | -66.8%
O=C(CSc1nnc2scc(-c3ccc(Cl)cc3)n12)NCc1ccco1 | -15.9%
O=c1cc(-c2ccccc2)cc(-c2ccccc2)n1CCO | -21.5%
CN(C)c1ccc(CCc2ccc(N)cc2)cc1 | 19.9%
O=C(c1ccco1)N1CCN(C(=O)c2ccc(-c3ccccc3Cl)o2)CC1 | -67.6%
Cc1occc1C(=O)NC1CCCN(Cc2ccc(CC(C)C)cc2)C1 (centres unmarked) | -38%

Structure (SMILES) | hERG current change (%, negative = inhibition) at 10uM
Nc1ccc(Cl)c(S(=O)(=O)Nc2ccc(Cl)cc2)c1 | 17.3%
CCO/C=C1/C(=O)N(CC)c2ccccc21 | -8.33%
N#CCCN(C(=O)COC(=O)c1ccc2c(c1)NC(=O)CS2)c1ccc2c(c1)OCCO2 | -22.8%
CC(=O)Nc1cccc(NC(C)=O)n1 | 19.6%
CC(C)(C)N=C1NN=C(c2cc3ccccc3o2)CS1 | -9.99%
Cc1c(CN2CC[C@@H](N3CCN(c4ccccn4)CC3)[C@H](O)C2)[nH]c2ccc(F)cc12 | -60.9%
Cc1ccc(C(C)C)c(OCCN2CCc3ccccc3C2)c1.Cl | 14.5%
O=C(NCc1ccccc1)c1ccc2nc(-c3ccco3)c(-c3ccco3)nc2c1 | -10.7%
CC1(C)CC(=O)C=C(Nc2ccccc2NC(=O)c2cnccn2)C1 | -64.7%
Cc1ccccc1C(=O)Nc1c2c(nc3ccccc13)CCCC2 | -5.54%
O=C(C1=C[C@H](C2CCCCC2)C[C@H](OCc2ccc(CO)cc2)O1)N1CCN(Cc2ccc3c(c2)OCO3)CC1 | -18.3%
Cc1ccc2nc(N(CCCN(C)C)C(=O)c3ccc4ncsc4c3)sc2c1 | -61.4%
O=C(NCCCN1CCOCC1)c1ccccc1N1C(=O)[C@@H]2Cc3c([nH]c4ccccc34)C(c3ccc(F)cc3)N2C1=O (some centres unmarked) | -68%
Cc1occc1C(=O)NNC(=O)c1nn(C)c(=O)c2ccccc12 | 8.46%
Cc1cccc(Nc2nc(N)nc(CN3CCN(c4ccccc4)CC3)n2)c1 | -54.5%
Cc1ccc(N(C)S(=O)(=O)c2csc(C(N)=O)c2)cc1C | -14.8%
CC(=O)c1cccc(NC(=O)CSc2nc(=O)n(CCN3CCOCC3)c3c2CCCC3)c1 | -11.2%
COc1ccccc1OCC(=O)Nc1ccccc1C(=O)N1CCCCC1 | 11.6%
